Screening results: PubChem, The Scripps Research Institute Molecular Screening Center
GPR151 activ – activators of human GPR151 | PathHunter beta-arrestin GPR151 cells, luminescence | AID 1508602 | actives 1% (n = 650,000) | Q8TDV0 | activation, % at 11.2 µM; in the data active = activation above about 4.9%;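 note: 0% = median of compound wells and 100% = cells with positive control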
MITF primary – blocks human microphthalmia-associated transcription factor | O75030 | AlphaScreen MITF homodimerization, bead proximity signal | inhibition, % at 2.6 µM | actives 0.91% (n = 650,000) | AID 1259374; in the data active = inhibition above about 50%;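 note: 0% = vehicle wells with protein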
Target sequence (O75030 whole entry, looked up): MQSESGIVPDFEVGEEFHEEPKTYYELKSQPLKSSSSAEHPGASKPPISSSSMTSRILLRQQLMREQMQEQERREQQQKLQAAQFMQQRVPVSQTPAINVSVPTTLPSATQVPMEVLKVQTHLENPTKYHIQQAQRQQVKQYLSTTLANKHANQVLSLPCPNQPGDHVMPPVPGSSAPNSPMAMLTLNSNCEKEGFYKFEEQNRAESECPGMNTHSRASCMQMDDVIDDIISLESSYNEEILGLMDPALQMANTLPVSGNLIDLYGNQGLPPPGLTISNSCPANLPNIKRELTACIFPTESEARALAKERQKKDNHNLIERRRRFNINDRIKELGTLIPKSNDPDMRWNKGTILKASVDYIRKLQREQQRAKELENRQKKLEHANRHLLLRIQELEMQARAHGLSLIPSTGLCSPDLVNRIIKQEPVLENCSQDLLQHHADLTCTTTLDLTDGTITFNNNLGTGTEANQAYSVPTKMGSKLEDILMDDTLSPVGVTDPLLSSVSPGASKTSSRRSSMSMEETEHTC
TEAD-YAP block – TEAD-YAP interaction inhibition; HEK-TIYL cells, TEAD-Gal4/YAP UAS-luciferase luminescence; inhibition, % at 9.12 µM; actives 1.4% (n = 640,000); AID 1259422; in the data active = inhibition above about 32%;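 note: 0% = median of test compound wells and 100% = reference inhibitor wells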
FBW7 activator – human FBW7 E3 ligase activation, primary screen; AlphaScreen FBW7–phospho-cyclin E peptide binding, activator screen; AID 1259310; actives 0.13% (n = 650,000); Q969H0; normalized activity (activation), % at 26.1 µM; in the data active = normalized activity above about 1.9%;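 note: purified mutant Fbw7 with reduced substrate affinity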
The depositor's hits bear a star. Shown are actives, neighbours in structure and some others; about 3.5% of the full set was active somewhere.

SMILES | GPR151 activ | MITF primary | TEAD-YAP block | FBW7 activator
CCCc1cc(=O)[nH]c(-n2nc(C)cc2NC(=O)C2CC2)n1 | 0 | 12 | 12 | 0
Cc1ccc(NC(=O)c2cnc(SCC(=O)N3CCCC3)n(C)c2=O)cc1 | -4 | 14 | -9 | 0
COc1ccc2oc(=O)c(C(=O)Nc3cc(C)ccn3)cc2c1 | 1 | -5 | 34* | 0
CCOc1ccc(S(=O)(=O)N2c3ccc(C)cc3C(C)=CC2(C)C)cc1 | 1 | -5 | 64* | 0
FC(F)(F)c1cccc(CNc2nc(Nc3ccccc3)nc3c2ncn3-c2ccsc2)c1 | 3 | 8 | -2 | 0
CN1CCN(Cc2cc(CSc3ccccc3)c3cccnc3c2O)CC1 | 0 | 65* | 81* | -2
COc1cccc(CNC(=O)c2ccc3c(c2)NC(=O)C(CS(=O)(=O)Cc2cccc(F)c2)N3)c1 (stereo unspecified) | 0 | 28 | -5 | 1
CCCCNC(=O)c1c(Cl)nc(Cl)c([N+](=O)[O-])c1Cl | -1 | 0 | 45* | 0
C=CCN1C(=O)/C(=C/c2cccs2)S/C1=N/S(=O)(=O)c1ccc(F)cc1 | -1 | -12 | 2 | 0
Cn1nc(CC(=O)Nc2ccc3c(c2)OCO3)c2ccccc2c1=O | 0 | 0 | 26 | 0
COc1cccc(CN(CCN(C)C)C(=O)Nc2ccc(-c3cn[nH]c3)cc2N(C)C)c1 | -1 | 25 | 50* | 0
O=C(Nc1ccccc1-c1ccccc1)NC1CCN(C(=O)NCc2ccccc2)CC1 | 0 | 1 | 1 | 0
Cc1cc(-c2ncn(-c3ccc(Nc4ncc5ccc(-c6cnn(C)c6)cc5n4)cc3)n2)ccn1 | -3 | 27 | 88* | 1
Cc1nc2ccc(NS(=O)(=O)c3ccc(C(C)C)cc3)cc2s1 | 2 | 6 | 32* | 0
COC(=O)CSc1nnc(-c2ccc(C)cc2)o1 | -1 | 4 | 1 | 0
Cc1ncn(-c2ccc(Nc3ncc4cccc(-c5nccs5)c4n3)cc2)n1 | 0 | 29 | 56* | 0
COc1ccc(C(=O)NC(c2ccc(Cl)cc2)c2cc(Cl)c3cccnc3c2O)cc1 (stereo unspecified) | -1 | 0 | 9 | 0
O=C(NC1CCCC1)c1ncoc1-c1ccc2ccccc2c1 | 0 | -12 | -79 | 0
CCOc1cc(C2CC(=O)Nc3ccc4ccccc4c32)cc(Br)c1O (stereo unspecified) | 1 | 2 | 36* | 0
CC(=O)N1CCc2c(sc(NC(=O)CCc3ccccc3)c2C(N)=O)C1 | 0 | 9 | 51* | 0
CC(=O)Nc1nc(-c2ccc3c(c2)CCN3C(C)=O)c(C)s1 | -1 | -12 | 53* | 1
COc1ccc(SCCCC(=O)Nc2c3c(nn2C)CCC3)cc1 | 0 | 10 | 45* | 0
Cc1ccccc1NC(=O)NCCCc1ccc(N(C)C)cc1 | 2 | 6 | 10 | 0
C[C@H]1NC(=O)[C@H]2CN(Cc3ccc(CN4CCCCC4)s3)CCN2C1=O | 1 | 15 | 9 | 1
N#Cc1c(NCCN)nc(-c2ccco2)c2c1CCCC2 | 0 | -10 | 34* | 0
SMILES | GPR151 activ | MITF primary | TEAD-YAP block | FBW7 activator
CCN(CC)c1cc(-c2ccccc2F)nc(-c2ccccn2)n1 | 1 | 8 | 50* | 0
CC(=O)Nc1ccc(Nc2nc(-c3cccc(N)c3)nc3c2ncn3-c2ccccc2)cc1 | 0 | 25 | 41* | 0
COc1ccc(CCNC(=O)c2csc(Nc3nc4ccccc4n3C)n2)cc1 | 1 | 10 | 2 | 0
CCOc1ccc(C2C(C#N)=C(N)N(c3ccc(C)cc3)C3=C2C(=O)CCC3)cc1 (stereo unspecified) | 0 | -9 | 57* | 0
Cc1cncc2cccc(NC3CCCN(C(=O)C(O)c4ccc(Br)cc4)C3)c12 (stereo unspecified) | 2 | 2 | 47* | 0
Cc1c(C(=O)NC(=S)Nc2n[nH]c(=S)s2)cccc1[N+](=O)[O-] | -1 | 1 | -9 | 0
S=c1[nH]nc(-c2ccc(Cl)cc2)n1-c1ccccc1 | -2 | 12 | 15 | 0
Cn1nc(-c2ccc([N+](=O)[O-])cc2)nc2c(=O)n(C)c(=O)nc1-2 | -8 | 7 | 55* | 0
O=C(NCCc1ccccc1)c1cccc(Cl)c1 | 0 | -12 | -87 | 0
Cc1cccc(NC(=O)c2ccc(Cn3c(=O)[nH]c4ccsc4c3=O)cc2)c1 | 0 | -16 | 2 | 0
COc1cccc(/C(C)=N/NC(=O)c2cc(-c3ccncc3)nc3ccccc23)c1 | -1 | 0 | 49* | 0
Cc1ccc(C)n1-c1ccc(C(=O)NCC(=O)O)cc1 | 0 | 66* | 15 | 0
Cc1cc(C)c(OCCCCN2CCNCC2)c(C)c1 | 0 | 0 | -4 | 0
CC(=O)c1cccc(N=Cc2ccc(OC(=O)c3ccccn3)cc2)c1 | -2 | 20 | -7 | 0
COC(=O)c1ccccc1NC(=O)CCOc1ccc(OC)cc1 | -1 | -2 | 33* | 0
CC1(C)NC(=O)N(CC(O)COc2ccc(C(C)(C)C)cc2)C1=O (stereo unspecified) | 1 | -3 | -8 | 0
CC(C)c1ccc(C(=O)Nc2ccccc2C(N)=O)cc1 | 1 | 9 | 33* | 0
COc1ccc2c(c1)CC/C(=C\Nc1ccc(S(N)(=O)=O)cc1)C2=O | 1 | 24 | -13 | 0
COc1cc(C)ccc1S(=O)(=O)Oc1cccc2ccc(C)nc12 | 1 | 11 | 37* | 0
O=C(O)CN1C(=O)C(=O)/C(=C(\O)c2ccc(Cl)cc2)C1c1cccc([N+](=O)[O-])c1 (stereo unspecified) | 1 | -8 | 1 | 0
c1cc2ccc3ncc(-c4ccc(-c5ccn[nH]5)cc4)cc3c2cn1 | 0 | 12 | -18 | 2.0*
COc1cccc(C2C(C#N)=C(N)Oc3n[nH]c(C(C)(C)C)c32)c1OC (stereo unspecified) | 1 | 0 | -3 | 0
CC1(C)CC(=O)C=C(NNC(=O)/C(=C/c2ccccc2)CCO)C1 | 1 | 11 | 11 | 1.9*
N#C/C(=C\C1=C(N2CCOCC2)C(=C\c2ccccc2)/CC1)c1nnc2n1CCCCC2 | 2 | 2 | -3 | 0
c1ccc(Oc2cccc(CSc3nc4ccccc4[nH]3)c2)cc1 | -1 | 7 | 34* | 0
SMILES | GPR151 activ | MITF primary | TEAD-YAP block | FBW7 activator
CCCc1nnc(SCC(=O)Nc2nccs2)n1-n1cccc1 | 2 | 16 | 2 | 1
O=C(NCC(c1ccco1)S(=O)(=O)c1ccc(F)cc1)C1CC1 (stereo unspecified) | 2 | 3 | -9 | 0
CC(C)(C)c1nnc(N/N=C/c2cc(Br)ccc2O)n(N)c1=O | 2 | 63* | 75* | 0
CCc1ccc(CN2CCC3(CCC(CNC(=O)C(C)C)O3)CC2)cc1 (stereo unspecified) | 0 | -4 | -6 | 0
CC(C)(C)c1cc(C(=O)N/N=C/c2cc(Cl)ccc2O)n[nH]1 | 0 | 31 | 76* | -1
COc1ccc(-c2nc3ccccc3o2)cc1N | -6 | 0 | 19 | 0
CC(=O)N1CCc2c(sc(NC(=O)c3ccccc3C)c2C#N)C1 | 2 | -3 | 51* | 0
Cc1ccc(NC2C=CS(=O)(=O)C2)cc1C (stereo unspecified) | -3 | 7 | 33* | 0
COc1ccc(S(=O)(=O)Nc2cc3c4c(oc3cc2C)CCCC4=O)cc1 | 1 | 1 | 55* | 0
O=C(NNc1nc(-c2ccccc2)c2cc(Cl)ccc2n1)c1cccnc1 | 0 | 14 | -4 | 2
